Data: ChEMBL document CHEMBL3988442, “University of Dundee, Small-Polar-MMV Screening Library” (2021)
The whole screen tested about 48,000 compounds, of which about 13,000 (27%) showed an effect of 50% or more. The list shows a part of the results.

These compounds were tested on Wolbachia pipientis (assay: Anti-Wolbachia Cell-Based Screen). Settings: 5 µM.
Assay type: functional
Set-up: scale not given: in the data most compounds retested in dose-response had high values
`Cc1noc(C2CCCN(CC(=O)N3CCNC(=O)C3)C2)n1` (configuration not stated) was tested, and the “Percent Effect” value was 8.261%.
For `CC(C)n1ccnc1CN1CCOC(CCc2ccccc2)C1` (configuration not stated), the “Percent Effect” value was -13.14%.
`Cn1cnnc1CN1CCC2(CCC(=O)N(Cc3ccccc3)C2)CC1` was tested, and the “Percent Effect” value was -10.98%.
In the case of `O=C(NCCOc1ncc(Cl)cc1Cl)c1cccnc1`, the “Percent Effect” value is reported as 0.5232%.
For `OC1CCN(c2ccccc2NCc2nc(-c3ccoc3)no2)CC1`, the “Percent Effect” value was 5.706%.
With `COc1ccccc1OCc1cc(C(=O)N2CCS(=O)(=O)CC2)n[nH]1` the “Percent Effect” value was -14.83%.
In the case of `Cc1cccc(NC2CCN(C(=O)Nc3ccncc3)CC2)n1`, the “Percent Effect” value is reported as 110.6%.
With `O=C(O)C(F)(F)F.O=C(c1cocn1)N1C[C@@H]2CN(CC3CC3)CCO[C@@H]2C1` the “Percent Effect” value was 1.689%.
With `CC(C)CC(C(=O)N(C)Cc1ncnn1C)N1CCCCC1=O` (configuration not stated) the “Percent Effect” value was 7.289%.
For `CC(C)Oc1cccc(C(=O)C2CCCN(S(=O)(=O)C(C)C)C2)c1` (configuration not stated), the “Percent Effect” value was 1.86%.
For `Cc1ccc(Cc2sc(NC(=O)C(C)S(C)(=O)=O)nc2C)cc1` (configuration not stated), the “Percent Effect” value was -9.615%.
In the case of `CN1CCCN(c2nccc(-c3cncnc3C3CCCCC3)n2)CC1`, the “Percent Effect” value is reported as 86.07%.
`CC(C)n1ccnc1C1CCN(C(=O)C2COc3ccccc3O2)CC1` (configuration not stated) was tested, and the “Percent Effect” value was -5.747%.
With `c1csc(CN2C[C@H]3CCC[C@@]3(COCC3CCOCC3)C2)n1` the “Percent Effect” value was 5.846%.
With `O=c1[nH]nc2c(N3CCOCC3)nccn12` the “Percent Effect” value was 105.6%.
In the case of `Cn1ncnc1-c1ccnc(NCc2ccccn2)n1`, the “Percent Effect” value is reported as -1.94%.
In the case of `CCCOCCCNc1nccc(-c2cn(C)nc2C)n1`, the “Percent Effect” value is reported as -3.491%.
In the case of `COCCN1CCCn2cnc(CNC3CCCC3)c2C1.Cl.Cl`, the “Percent Effect” value is reported as -22.39%.
For `Cc1ccc(C(=O)NC2CCN(C(=O)Nc3ccccn3)CC2)s1`, the “Percent Effect” value was 106.5%.
`O=C(Nc1cccn(Cc2ccccc2)c1=O)c1ccncc1F` was tested, and the “Percent Effect” value was -8.682%.
For `O=C(C1COCCO1)N1CCN(Cc2ccc3c(c2)CCO3)CC1` (configuration not stated), the “Percent Effect” value was 2.717%.
`O=C(Cc1cccnc1)N1CCC2(CC1)CCN(C1CCOCC1)C2.O=C(O)C(F)(F)F.O=C(O)C(F)(F)F` was tested, and the “Percent Effect” value was -0.7381%.
For `CN(C(=O)COc1ccc(F)cc1)[C@@H]1CS(=O)(=O)C[C@H]1O`, the “Percent Effect” value was 1.163%.
`CC(NCc1nnc2n1CCCC2)c1nc(Cc2ccccc2)no1` (configuration not stated) was tested, and the “Percent Effect” value was 8.593%.
In the case of `CNC(=O)C1CCCN(C(=O)NCCC2Cc3ccccc3C2)C1` (configuration not stated), the “Percent Effect” value is reported as -25.4%.
For `Cl.O=C1NCCCCC1NCc1csc(-c2ccc(F)cc2)n1` (configuration not stated), the “Percent Effect” value was -5.681%.
`Cc1nonc1N1CCN(Cc2nc(CC3CC3)no2)CC1` was tested, and the “Percent Effect” value was -9.131%.
With `Cc1cc(NCC2CC(=O)Nc3ccccc32)nc(C)n1` (configuration not stated) the “Percent Effect” value was 2.28%.
For `COCCN1CCc2c(CNC(=O)c3nccn3C)cncc2C1.Cl.Cl.Cl`, the “Percent Effect” value was -25.03%.
`O=C(c1ccc(O)nc1)N1CCN(C(=O)c2ccc(F)c(F)c2)CC1` was tested, and the “Percent Effect” value was -0.8885%.
For `O=C(c1c[nH]cn1)N1CCC(n2cc(-c3ccsc3)nn2)CC1`, the “Percent Effect” value was -0.5309%.
For `NC(=O)c1ccc(C(=O)N2CCCC(n3ccnc3)C2)s1` (configuration not stated), the “Percent Effect” value was 109.7%.
In the case of `COc1ccc2c(c1)C(C(=O)N(C)CCCc1nccn1C)CC(=O)N2` (configuration not stated), the “Percent Effect” value is reported as 9.372%.
For `Cc1nc(C2CCCN(C(=O)c3ccoc3)C2)no1` (configuration not stated), the “Percent Effect” value was 101.5%.
In the case of `COc1c(C2CCCN2C(=O)c2cnc[nH]2)c(C)nn1C` (configuration not stated), the “Percent Effect” value is reported as 99.16%.
With `Cn1nnc2c1C(COCC1CC1)CN(C(=O)[C@H]1CCCO1)C2` (some centres not stated) the “Percent Effect” value was 10.79%.
`CN(Cc1ccccc1)C1(C(=O)O)Cc2ccccc2C1` was tested, and the “Percent Effect” value was 1.396%.
With `Cc1nc(CCCNC(=O)c2c(F)cc(F)cc2F)n[nH]1` the “Percent Effect” value was 108.5%.
In the case of `COc1cccc2c1OCC(C(=O)N1CCN(S(=O)(=O)N(C)C)CC1)C2` (configuration not stated), the “Percent Effect” value is reported as -34.53%.
For `CCc1n[nH]c(C2CN(C(=O)c3cnc[nH]3)CCO2)n1` (configuration not stated), the “Percent Effect” value was -7.128%.
With `Clc1cc(NCc2ncc[nH]2)nc2[nH]ccc12` the “Percent Effect” value was 61.99%.
`CC(C(=O)N(C)Cc1ccc(Br)o1)n1cccn1` (configuration not stated) was tested, and the “Percent Effect” value was 0.6222%.
In the case of `CCNC(=O)C1CCCN(c2ccc3ccc(F)cc3n2)C1` (configuration not stated), the “Percent Effect” value is reported as 95.98%.
In the case of `Cc1cnn(C2CN(c3nc(C)cc(N(C)C)n3)C2)c1`, the “Percent Effect” value is reported as -14.5%.
In the case of `O=C(c1ccccn1)N1CCCN(Cc2nnc(C3CC3)o2)CC1`, the “Percent Effect” value is reported as -3.394%.
In the case of `O=C1COc2ccc(S(=O)(=O)NC3CC3)c3c2N1CCC3`, the “Percent Effect” value is reported as -10.68%.
With `CCc1nccn1C1CCCN(C(=O)Cc2cn3ccccc3n2)C1` (configuration not stated) the “Percent Effect” value was 11.58%.
With `CC(C)c1nnc(NC(=O)CN2C(=O)c3ccccc3NC2C(C)C)s1` (configuration not stated) the “Percent Effect” value was 94.59%.
For `CNC(=O)c1cnc(/C=C/c2cc(OC)c3c(c2)OCCO3)s1`, the “Percent Effect” value was 15.86%.
For `Cc1nn(C)cc1CN1CCc2c(nc(-c3ccccn3)[nH]c2=O)C1`, the “Percent Effect” value was 96.61%.
For `c1cc(CCn2ccc(NC3CCSCC3)n2)ccn1`, the “Percent Effect” value was 6.041%.
In the case of `COC(=O)C1CN(CC(=O)Nc2ccccc2Cl)c2ccccc21` (configuration not stated), the “Percent Effect” value is reported as 8.149%.
